Rows were chosen to be rich in hits. Some 2.6% of all compounds tested hit in one or more screens of this group.
Cruzain Triton: cruzain (T. cruzi) inhibition with detergent. Potency, µM, usual class: inhibitors. purified cruzain, Z-FR-AMC fluorescence, 0.01% Triton. AID 1478. 200,000 compounds, 0.43% hits. P25779; note: nearly all actives have a fitted effect of over 40% in size
Target sequence (P25779 123-467 limits assumed): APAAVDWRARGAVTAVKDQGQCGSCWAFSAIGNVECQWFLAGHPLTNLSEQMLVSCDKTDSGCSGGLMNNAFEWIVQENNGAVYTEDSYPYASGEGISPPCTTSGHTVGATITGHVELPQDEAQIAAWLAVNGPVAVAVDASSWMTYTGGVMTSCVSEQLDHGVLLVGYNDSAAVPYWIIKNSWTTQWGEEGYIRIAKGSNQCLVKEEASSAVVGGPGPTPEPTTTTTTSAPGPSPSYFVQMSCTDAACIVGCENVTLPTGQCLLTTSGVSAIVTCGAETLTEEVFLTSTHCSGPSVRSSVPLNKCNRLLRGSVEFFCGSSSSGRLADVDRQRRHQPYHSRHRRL
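Enzyme 1.5 nM, Z-FR-AMC 2 uM, NaOAc 100 mM pH 5.5, DTT 5 mM, Triton X-100 0.01%; 15 min RT compound preincubation; kinetic ex360/em450, 60 s delta.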
Cruzain noTriton: cruzain (T. cruzi) inhibition without detergent | purified cruzain, Z-FR-AMC fluorescence, no detergent | Potency, µM, actives largely listed as inhibitors | 200,000 compounds, 2.3% hits; note: nearly all actives have a fitted effect of over 40% in size
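Purified cruzain at 1.5 nM, pre-incubated 15 min with compound at room temperature in 100 mM sodium acetate pH 5.5, 5 mM DTT, 0.00005% Triton X-100. Reaction started with 2 uM Z-FR-AMC; AMC fluorescence increase over 60 s gives rate.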
Hits are given with their value; . = inactive; ? = inconclusive. Calls come from the whole dose curve; as a rule, active = well fitted curve in the direction sought with a large enough effect; inconclusive = small, poorly fitted or top-dose-only effect, or another doubt; inactive = no such curve, though single readings can be large; an effect the other way counts as inactive or inconclusive.

SMILES | Cruzain Triton | Cruzain noTriton
N#Cc1cccc(NC(=O)N2CCC3(CC2)CCN(C(=O)c2csnn2)CC3)c1 | . | .
COCCOc1cc(NC(=O)c2sccc2Oc2ccc([N+](=O)[O-])cc2F)c(Cl)cc1Cl | . | 16µM
CCNC(=O)Cc1ccc(NC(=O)N2CCCCc3ccccc32)cc1 | . | .
COc1ccccc1Cn1c(=O)c2ccccc2n2c(Sc3ncnc4sccc34)nnc12 | . | 16µM
Cc1cccc(OCCCn2c(CCNC(=O)C(C)C)nc3ccccc32)c1 | . | .
Cc1cccc2sc(NNC(=O)c3ccc(S(=O)(=O)N4CCc5ccccc5C4)cc3)nc12 | . | 7.94µM
S=C([S-])NCCNC(=S)[S-].[Zn+2] | 32µM | ?
Cc1cccc(NC(=O)CSc2nc(=O)n(CCN3CCOCC3)c3c2CCC3)c1 | . | .
Clc1cccc(C2=NC(c3cccs3)=Nc3ccc(Br)cc3N2)c1 | . | ?
COCCCNC(=O)C(Cc1ccccc1)NS(=O)(=O)c1ccc2c(c1)c(=O)n(C)c(=O)n2C (configuration not stated) | . | .
Cc1cc(C)c(-c2csc(-c3cc4ccccc4oc3=O)n2)cc1C | . | .
O=C(NCc1cn2ccsc2n1)c1c(F)cccc1Cl | . | 20µM
COc1ccc(NC(=O)c2ccc3c(c2)c(C)c(C)n3Cc2ccc(F)cc2)cc1 | . | ?
CCn1c(NC(=O)C2CCCCC2)nc2ccccc21 | . | .
CC1CCC(NC(=O)c2ccc(CS(=O)(=O)c3cccc(C(F)(F)F)c3)o2)CC1 (configuration not stated) | . | ?
CCOC(=O)C(=O)c1csc(NC(=O)COc2ccc(N(C)S(=O)(=O)c3ccc(F)cc3)cc2)n1 | . | .
Cc1c(Cc2ccccc2)sc(N)c1C(N)=O | . | ?
Cc1ccc(Oc2ccccc2/C=C2\SC(=O)N(C)C2=O)cc1 | . | .
Cc1ccc2c(c1)c1c3n2CCN(C(=O)CN2CCN(C)CC2)C3CCC1 (configuration not stated) | . | .
COc1ccc(CNC(=O)C(C)n2nc(C)c3sc4ccccc4c3c2=O)cc1OC (configuration not stated) | . | .
Cc1ccc(CNC(=O)c2nnn(CC(=O)Nc3cc(C)ccc3C)c2N)cc1 | . | .
CN(C)c1ccc(/C=C/C=C2/SC(=S)N(c3ccccc3)C2=O)cc1 | . | 7.9µM
CN1CCC[C@H](C(=O)OCC(=O)[C@]2(O)CC[C@@H]3[C@H]4CCC5=CC(=O)CC[C@@]5(C)[C@H]4[C@@H](O)C[C@]32C)C1 | . | .
c1cncc(-c2nnc(SCc3nc4ccccc4[nH]3)o2)c1 | . | ?
COCCn1c(=O)c(C)nc2cnc(OC)nc21 | . | .
SMILES | Cruzain Triton | Cruzain noTriton
Cc1ccc(S(=O)(=O)N(C)c2ccc(OCC(=O)Nc3nc(-c4ccccc4)cs3)cc2)cc1 | . | 7.94µM
Cc1nn(-c2ccccc2)c2c1C(c1ccc([N+](=O)[O-])cc1)N1C(=N2)C(=O)Nc2ccccc21 (configuration not stated) | . | .
COc1cccc(Cn2c(=O)c(CCc3ccccc3)nc3cncnc32)c1 | . | .
CCOC(=O)C1CCN(c2cc3c(cc2NC(=O)c2ccc(Cl)cc2)n(C)c(=O)n3C)CC1 | . | .
O=C(N/N=C\c1ccc2c(c1)OCO2)c1ccco1 | . | .
Cc1nn(C(C)C(=O)NCc2ccc(OC(C)C)cc2)c(=O)c2c1sc1ccccc12 (configuration not stated) | ? | .
COc1ccc(NC(=O)COc2ccc(N(C)S(=O)(=O)c3ccc(C)cc3)cc2)cc1 | . | .
CC(C)CCCC(C)C1CCC2C3CC=C4CC(O)CCC4(C)C3CCC12C (configuration not stated) | . | .
O=C1c2ccccc2C(=O)N1CC(=O)N1c2ccccc2Sc2ccc(C(F)(F)F)cc21 | . | ?
Cn1c(=O)c2ncn(CC(=O)Nc3ccc4c5c(cccc35)CC4)c2n(C)c1=O | 13µM | 13µM
CCOc1ccccc1NC(=O)CSc1nc2c([nH]c3ccccc32)c(=O)n1-c1ccccc1 | . | .
Cc1ccc(C)c(NS(=O)(=O)c2ccc3c(c2)Cc2cc(S(=O)(=O)Nc4cc(C)ccc4C)ccc2-3)c1 | . | 7.9µM
Cc1nc2ccc3nc(NC(=O)c4ccc5c(c4)OCCO5)sc3c2s1 | . | .
COc1ccccc1-c1nc(NCc2cnc(C)cn2)c2ccccc2n1 | . | .
CCCN(CCC)C(=O)CSc1nnc2cc(C)c3cc(C)cc(C)c3n12 | . | .
CCOC(=O)[C@H](CCc1ccccc1)N[C@@H](C)C(=O)N1[C@H](C(=O)O)C[C@H]2CCC[C@@H]21 | . | .
Cc1ccc2c(c1)c(=O)c1c3n2CCN(C(=O)CCl)C3CC1 (configuration not stated) | 16µM | .
CCOC(=O)c1cc(S(=O)(=O)Nc2c(C)cc(C)cc2C)[nH]n1 | . | .
COc1ccc(-c2c(C#N)c(SCC(=O)c3cc4ccccc4oc3=O)nc(C)c2C(=O)Nc2ccccc2)cc1 | . | ?
COC(=O)c1ccc(/C=N/Nc2nc(-c3ccc(C)cc3)cs2)cc1 | . | 13µM
COc1ccc(NC(=O)CN2C(=O)C(C)N=C(c3ccccc3)c3ccccc32)cc1OC (configuration not stated) | . | ?
C/C(=N\NC(=O)C(=O)Nc1cccc(Cl)c1)c1ccncc1 | . | .
O=C(COC(=O)/C=C/c1cccs1)Nc1nc(-c2ccccc2)cs1 | . | ?
Cc1nc2c(C(=O)NCc3ccc4c(c3)OCO4)cnn2c(C)c1Cc1ccc(F)cc1Cl | . | 16µM
Cc1cccc(Nc2ncc3c(n2)CC(C)CC3=O)c1 (configuration not stated) | . | .
SMILES | Cruzain Triton | Cruzain noTriton
O=C(O)c1cc(O)c2c(c1)[C@H]([C@H]1c3cc(C(=O)O)cc(O)c3C(=O)c3c(O[C@@H]4OC(CO)C(O)C(O)C4O)cccc31)c1cccc(O[C@@H]3OC(CO)C(O)C(O)C3O)c1C2=O (some centres not stated) | 16µM | ?
Cc1nc(SCC(=O)c2cc3ccccc3oc2=O)c(C#N)c(-c2ccccc2)c1C(=O)Nc1ccccc1 | . | 20µM
CN(C)c1ccc(-c2noc(-c3ccccc3O)n2)cc1 | 22.4µM | 25.1µM
O=C(Cc1coc2ccc3ccccc3c12)N1CCc2ccccc21 | . | 13µM
COc1ccc(Cn2c(C(=O)O)c(CNC3CCCCCC3)c3ccc(OC)cc32)cc1 | . | .
CC(C)(C)c1ccc(C(=O)Nc2nnc(Cc3c[nH]c4ccccc34)s2)cc1 | . | ?
O=C(Nc1ccc(-c2cc(C(F)(F)F)nn2-c2ccccc2)cc1)c1cccc(F)c1 | . | 20µM
Cc1ccc(Cn2c(CO)cnc2SCC(=O)NCc2ccccc2Cl)cc1 | . | .
COc1cc2c(cc1NC(=O)COC(=O)C(CCSC)NC(=O)c1ccccc1Cl)oc1ccccc12 (configuration not stated) | ? | 25.1µM
O=C(NC1CCCC1)c1ccc2nc[nH]c2c1 | . | .
COc1ccc(-c2oc3ncn4nc(COc5ccccc5)nc4c3c2-c2ccc(OC)cc2)cc1 | . | 4µM
O/N=C/c1c[nH]c2ccccc12 | . | .
COc1ccc(CCn2c(N)c(S(=O)(=O)c3cccs3)c3nc4ccccc4nc32)cc1OC | . | .
Cn1c(=O)c(C(=O)COC(=O)c2cc(-c3ccccc3)nc3ccccc23)c(N)n(Cc2ccccc2)c1=O | . | 10µM
C=CCOc1ccc2cccc(/C=N/NC(=O)c3cc4cc([N+](=O)[O-])ccc4s3)c2c1 | . | 6.3µM

Screens as filed in PubChem BioAssay.
